# HT1080-NT tox: kills 2HG-producing HT-1080-NT fibrosarcoma cells; AID 686970; HT-1080-NT fibrosarcoma viability, CellTiter-Glo ATP luminescence, 48 h; Potency, µM (titrated, usually from 46.1 µM), usual class: cytotoxic; 1.6% of 360,000 active;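 note: NT is the 2HG producing partner of a matched IDH1 knockdown line; nearly all actives have a fitted effect of over 55% in size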
#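 HT-1080-NT; 750 cells/well; 5% FBS RPMI; 48 h compound, 37 degrees C; CellTiter-Glo luminescence; curve fitting and curve-class assignment.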
# DT40 TDP1 no CPT: qHTS for Inhibitors of human tyrosyl-DNA phosphodiesterase 1 (TDP1): qHTS in cells in absence of CPT; DT40 Tdp1-/- hTDP1 cells, no CPT, ATP luminescence, 48 h; Potency, µM (top dose mostly 46.2 µM), most hits filed as inhibitors; 15% of 420,000 active; note: nearly all actives have a fitted effect of over 55% in size
#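 No-CPT arm: Tdp1-/-;hTDP1 DT40 cells (400/well) plus compounds, incubated ≥48 hr at 37 °C. Readout CellTiter-Glo luminescence.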
# DT40 TDP1 CPT: growth inhibition of DT40 Tdp1-/-;hTDP1 cells with camptothecin (screen for TDP1 inhibitors); 12% of 420,000 active; Potency, µM (series often up to 46.2 µM), hits mostly inhibitors; chicken DT40 Tdp1-/-;hTDP1 cells + 20 nM CPT, ATP luminescence, 48 h; note: nearly all actives have a fitted effect of over 55% in size
#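 Chicken DT40 Tdp1-/- cells stably complemented with human TDP1 were seeded at 400 cells/well in medium containing 20 nM camptothecin, exposed to pin-transferred compounds, and grown at 37 °C for at least 48 hr. Viability was read as ATP luminescence.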
# ELG1 DNA repair: ELG1-dependent DNA repair inhibition; HEK293T ELG1-luciferase reporter, luminescence, 16 h; DNA damage induced by 5-fluorouridine; Potency, µM (titrated, usually from 46.1 µM), most hits filed as inhibitors; 2.3% of 330,000 active; AID 504467; note: nearly all actives have a fitted effect of over 55% in size
#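 Step one: seed 2,000 cells per well. Step two: pin-transfer compound or DMSO alongside 5-fluorouridine. Step three: incubate 16 hr, 37 °C, 5% CO2. Step four: add ONE-Glo, wait 30 min, read luminescence.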
# HT1080 IDH1KD tx: kills HT-1080 cells with IDH1 knockdown; AID 686971; 2% of 360,000 active; Potency, µM (highest dose often 46.1 µM), usual class: cytotoxic; HT-1080 IDH1 knockdown viability, ATP luminescence, 48 h
#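 CellTiter-Glo luminescence after 48 h compound exposure at 37 degrees C of IDH1-knockdown HT-1080 cells in 5% FBS RPMI. %Activity scaled between DMSO wells and cell-free media wells, with curves fitted and assigned curve classes.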
# IL1B secr inh: blocks inflammasome-driven IL-1 beta release. THP-1 LPS/ATP IL-1B secretion, AlphaLISA, 16 h; active compounds read low. activity change, % at 57.5 µM. AID 743279. 4.7% of 360,000 active; in the data active = activity change below about -50%; inconclusive = mostly about -30% to -49%
#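 Secreted IL-1B measured by AlphaLISA bead assay after 16 h compound exposure of THP-1 cells; compounds (final up to 57.5 uM) added 1 h before LPS (250 ng/mL) and ATP (1.25 mM) stimulation; lower signal means less secretion.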
# A number is an active result; - = inactive; ? = inconclusive; . = no result shown; [ ] = another dose, or the depositor's remark. Hits are enriched below; roughly 19% of the tested compounds scored in any of these assays. Unless noted, calls come from the whole dose curve; as a rule, active = well fitted curve in the direction sought with a large enough effect; inconclusive = small, poorly fitted or top-dose-only effect, or another doubt; inactive = no such curve, though single readings can be large; an effect the other way counts as inactive or inconclusive.
SMILES,HT1080-NT tox,DT40 TDP1 no CPT,DT40 TDP1 CPT,ELG1 DNA repair,HT1080 IDH1KD tx,IL1B secr inh
O=C(CC1C(=O)NCCN1CC1CCCCC1)NCc1ccc(F)cc1F (stereo not given),-,-,-,?,-,-66
CC(C)Nc1cc(C(C)(C)C)nc2c(-c3ccccc3)cnn12,?,?,-,?,?,-70
COc1ccc(-c2c[n+](CC(=O)c3cccs3)c3n2CCC3)cc1,-,16µM,26µM,23µM,-,-
Cc1ccc2cccc(OCCOCCOc3ccccc3Br)c2n1,-,21µM,?,-,-,-
Cn1cc(/C=C/c2ccnc3ccccc23)c2ccccc21,.,11µM,?,.,.,.
CCc1nnc(NS(=O)(=O)c2ccc(NC(=S)NC(=O)/C=C/c3ccc(C(C)C)cc3)cc2)s1,?,-,-,-,?,-
COc1ccc(S(=O)(=O)N2c3ccccc3OCC2c2ccccc2)cc1 (stereo not given),?,23.1µM,18.4µM,?,?,-
CCC1CN(CCNC(=O)C(C)(C)O)Cc2cc(OC)ccc2O1 (stereo not given),.,-,-[9.04 µM],.,.,.
CCc1ccc(Nc2ncccc2C#N)cc1,-,-,-,?,-,-59
Cc1ccc(Cn2nnnc2CN2CCC(NC(=O)c3ccc(Br)cc3)CC2)cc1,-,18µM,?,21µM,-[9.24 µM],-
COc1cc(NC(=O)CCc2c(C)noc2C)c(Cl)cc1C(=O)O,-,-,-,-,-,-
Cc1ccccc1C(=O)NCC(c1ccc(N(C)C)cc1)N1CCCC1 (stereo not given),.,-,-,.,.,.
CCn1c(CSCc2ccc(C)cc2)n[nH]c1=S,-,?,-,-,-,-
N[C@H](C(=O)O)c1cccc(O)c1,.,-,-,.,.,.
OC(C[n+]1ccccc1Cl)c1ccccc1 (stereo not given),.,-,-,.,.,.
Cc1nn(C(C)C(=O)N2CCN(c3ccc(Cl)cc3)CC2)c(=O)c2cc3occc3n12 (stereo not given),.,16µM,?,.,.,.
Cc1ccccc1CNC(=O)c1ccc2nc(C(C)C)oc2c1,.,-,-,.,.,.
O=C(Cc1cccs1)Nc1nc(-c2cccnc2)cs1,-,8.2µM,16.4µM,-,-,-
COc1ccc(CC(=O)Nc2nc(-c3ccncc3)cs2)cc1,?,-,-,18µM,-,-
O=C(COC(=O)c1cc([N+](=O)[O-])ccc1N1CCOCC1)Nc1cccc(F)c1,-,-,-,20.6µM,-,-
O=C(c1ccco1)N1C(=O)c2cccc3cccc1c23,-,18µM,12µM,-,-,-
Oc1cccc(/C=N\Nc2nncc(-c3ccccc3)n2)c1,-,?,?,?,-,-61.9
Cc1cnc(-n2ncc(C(=O)NCCc3cccnc3)c2C)nc1-c1ccc(F)cc1,.,?,-[9.04 µM],.,.,.
Cc1ccccc1CSCC(=O)c1c(N)n(CC(C)C)c(=O)n(C)c1=O,-,23µM,?,?,-[9.24 µM],-
COc1ccc(N(CC(=O)NCCC2=CCCCC2)S(C)(=O)=O)cc1,-,-,-,-,-,-
SMILES,HT1080-NT tox,DT40 TDP1 no CPT,DT40 TDP1 CPT,ELG1 DNA repair,HT1080 IDH1KD tx,IL1B secr inh
CC[n+]1c(/C=C/N(C)c2ccccc2)n(-c2ccccc2)c2ccc(-c3nc4ccccc4s3)cc21,?,0.73µM,0.82µM,4.1µM,5.8µM,-102
CC(C)(CO)NC(=O)c1ccc2c(c1)C(=O)c1ccccc1-2,-,18µM,-,?,-,-
CCN(CC)S(=O)(=O)c1ccc2[nH]c(=O)cc(C(=O)Nc3ccc(C)c(S(=O)(=O)N(CC)CC)c3)c2c1,-,23µM,?,18µM,?,-
CC(=O)Nc1ccc(NC(=O)COC(=O)c2cc([N+](=O)[O-])ccc2N2CCOCC2)cc1,-,?,-,-,-,-
CC(C)(C)C1CCc2[nH]c3ccccc3c(=O)c2C1 (stereo not given),-,21µM,23µM,?,-,-
COc1cc2c(=O)n(Cc3ccccc3Cl)c(=O)n(CC(=O)Nc3ccc(C)c(C)c3)c2cc1OC,.,7.3µM,1.8µM,.,.,.
Cc1cc(-c2ccc(N=Nc3c(S(=O)(=O)O)cc4cc(S(=O)(=O)O)cc(N)c4c3O)c(C)c2)ccc1N=Nc1c(S(=O)(=O)O)cc2cc(S(=O)(=O)O)cc(N)c2c1O,.,9.4µM,9.4µM,7.3µM,.,.
CCC(=O)Oc1ccc(NC(=O)c2ccc(S(=O)(=O)N3CCCC3)cc2)cc1,-,21µM,?,.,-,-
CC(C)OC(=O)NCCOC(=O)Nc1ccccc1Cl,-,-,-,-,-,-
COc1ccc(-c2nn3c(-c4cccc(C)c4)nnc3s2)cc1OC,-,?,?,.,-,-
COc1ccc(C(=O)NCC(c2cccnc2)N2CCN(c3ccc(F)cc3)CC2)cc1OC (stereo not given),-,?,?,-,-,-
CCOCCn1c(N2CCCC2)nc2c1c(=O)n(C)c(=O)n2C,-,?,?,-,-,-
CN(c1ccc(F)cc1)S(=O)(=O)N1CCCC(C(=O)NCCc2ccccc2)C1 (stereo not given),.,?,21µM,.,.,.
CCN(CC)S(=O)(=O)c1ccc(N2CCOCC2)c(NC(=S)NC(=O)c2ccco2)c1,-,?,10.3µM,16.4µM,-,?
CCCn1c(O)c(/C=C2\C=NN=C2c2ccccc2)sc1=S,-,-,-,?,-,?
CC(Sc1nc2c(c(=O)[nH]1)CCCC2)C(=O)Nc1ccc(Br)cn1 (stereo not given),-,16µM,23µM,-,-,-
CCCN(CCC)CCNC(=O)C1CCN(Cc2nc(-c3ccc(Cl)cc3)oc2C)CC1,-,23.1µM,?,-,-,?
COc1ccc(N2CCN(c3oc(/C=C/c4ccc(F)cc4)nc3C#N)CC2)cc1,.,-,-,.,.,.
CC(NC(=O)C1CC(=O)N(c2ccc3c(c2)OCCO3)C1)c1ccccc1 (stereo not given),-,-,-,.,-,-
C=CCOc1ccc2nc(NC(=O)OC)[nH]c2c1,?,0.82µM,0.651µM,?,1.84µM,-
CC(C)CCN1CCN(Cc2ccoc2)CC1CCO (stereo not given),-,-,-,-,-,-
COc1ccc(NC(=O)c2sc3nc4c(c(-c5ccc(OC)cc5)c3c2N)C(=O)CC(C)(C)C4)cc1,.,13µM,23µM,.,.,.
COC(=O)c1ccccc1NC(=O)c1noc2c1CSc1ccccc1-2,.,-,-,.,.,.
O=C(c1ccco1)N1CCN(C(=O)c2cnn3c2NC(c2cccs2)CC3C(F)(F)F)CC1 (stereo not given),-,-,-,?,-,-
CCCOc1cccc(C2c3c(oc4ccc(F)cc4c3=O)C(=O)N2CCc2ccc(OC)cc2)c1 (stereo not given),.,?,-,.,.,.
